Experimental data: PubChem BioAssay AID2284075 (EPA ToxCast)
Activity calls are given as the source filed them. How the source made its calls: active means hit-call score of the fitted dose curve at least 0.9, where 1 is the maximum; inactive means score below 0.9.

Molecular target: human Aurora-A (AURKA) Other Protein Kinase, AURKA (gene 6790) (UniProt O14965)
Assay: ERF_FR_ENZ_hAURKA: Eurofins (ERF) Enzymatic Radiometric [10 uM ATP] KinaseProfiler LeadHunter Assay for human Aurora-A (AURKA) Other Protein Kinase
Protocol: ERF_FR_ENZ_hAURKA is a biochemical, single-readout assay that uses extracted gene-proteins in a cell-free assay. Measurements were taken 0.25 hour after chemical dosing in a 96-well plate. See Aurora-A Human Other Protein Kinase Enzymatic LANCE Assay [Km ATP], Cerep.ERF_FR_ENZ_hAURKA is an assay component calculated from the ERF_FR_ENZ_hAURKA assay. It is designed to measure enzyme activity using a type of enzyme reporter as detected by fluorescence intensity with LANCE technology.Data from the assay component ERF_FR_ENZ_hAURKA was analyzed at the assay endpoint, ERF_FR_ENZ_hAURKA, in the positive analysis fitting direction relative to DMSO as the negative control and baseline of activity. Using a type of enzyme reporter, loss-of-signal activity can be used to understand changes in enzymatic activity as they relate to gene AURKA. To generalize the intended target to other relatable targets, this assay endpoint is annotated to the kinase intended target family, where the subfamily is serine/threonine kinase.
Aurora-A (h) is incubated with 8 mM MOPS pH 7.0, 0.2 mM EDTA, 200 uM LRRASLG (Kemptide), 10 mM MgAcetate and [gamma-33P]-ATP (specific activity and concentration as required). The reaction is initiated by the addition of the Mg/ATP mix. After incubation for 40 minutes at room temperature, the reaction is stopped by the addition of phosphoric acid to a concentration of 0.5%. […]

human Aurora-A (AURKA) Other Protein Kinase, AURKA (gene 6790), sequence (O14965 whole entry, looked up): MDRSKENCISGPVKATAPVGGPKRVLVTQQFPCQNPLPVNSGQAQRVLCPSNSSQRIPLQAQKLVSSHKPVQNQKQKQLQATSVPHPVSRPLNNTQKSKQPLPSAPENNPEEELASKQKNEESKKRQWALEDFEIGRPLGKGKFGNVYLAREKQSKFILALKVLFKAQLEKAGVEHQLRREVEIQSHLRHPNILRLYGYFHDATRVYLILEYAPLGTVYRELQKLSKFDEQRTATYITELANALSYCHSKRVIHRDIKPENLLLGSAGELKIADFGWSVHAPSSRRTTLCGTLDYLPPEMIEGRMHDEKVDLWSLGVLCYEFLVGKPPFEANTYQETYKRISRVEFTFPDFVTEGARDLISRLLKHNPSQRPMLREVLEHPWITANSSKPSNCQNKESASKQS

Row | SMILES | outcome
1 | O=C(/C=C/c1ccc(O)cc1)CC(=O)/C=C/c1ccc(O)cc1 | inactive
